Data as given in PubChem BioAssay (NCATS).
Inconclusive results are not listed. Where a call stands in place of a potency, no number is given. The source made the active and inactive calls. The call rests on the fitted dose curve; in most records, active means well fitted inhibition curve with a large enough effect; inconclusive means small, poorly fitted or top-dose-only effect; inactive means flat fitted curve, though single readings scatter.

Test system: Zika virus NS2B-NS3 protease
Test: Primary screen GU AMC qHTS for Zika virus inhibitors (AID 1347154); further: nearly all actives have a fitted effect of over 70% in size
Conditions: Zika NS2B-NS3 unlinked protease, AMC fluorogenic substrate; series mostly up to 54.1 µM
In short: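 Unlinked Zika NS2B hydrophilic domain/NS3 protease domain noncovalent complex (25 nM final) in 10 mM Tris-HCl pH 8.0, 0.01% Tween 20, with AMC peptide substrate. Fluorescence (ex 340, em 450 nm) change over 15 min, room temperature; percent inhibition fitted to 4-parameter Hill equation.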

**Q.** `COc1ccc(-c2cc(=S)ss2)cc1` was tested. Which Potency did it give?
**A.** inactive

**Q.** Which Potency does the source give for `CN(C)CCn1nnnc1SCC1=C(C(=O)O)N2C(=O)[C@@H](NC(=O)Cc3csc(N)n3)[C@H]2SC1` here?
**A.** inactive

**Q.** `CC(C(=O)O)c1ccc(C(=O)c2cccs2)cc1` (stereo not drawn) was tested. Which Potency did it give?
**A.** inactive

**Q.** Which Potency does the source give for `c1ccc2sc(SN3CCOCC3)nc2c1` here?
**A.** inactive

**Q.** `CCCCCCCC/C=C/C(=O)O` was tested. Which Potency did it give?
**A.** inactive

**Q.** Which Potency does the source give for `Ic1ccc(N2CCN(Cc3c[nH]c4ncccc34)CC2)cc1` here?
**A.** inactive

**Q.** For `COc1cc(/C=C/C(=O)CC(=O)/C=C/c2ccc(O)c(OC)c2)ccc1O`, which Potency is on record?
**A.** inactive

**Q.** For `Cc1c(C(=O)O)c(O)cc2c1C(=O)c1c(O)c([C@@H]3O[C@H](CO)[C@@H](O)[C@H](O)[C@H]3O)c(O)c(O)c1C2=O`, which Potency is on record?
**A.** inactive

**Q.** Which Potency does the source give for `Cc1c(N)c(=O)n(-c2ccccc2)n1C` here?
**A.** inactive

**Q.** With `CO[C@@]1(NC(=O)Cc2cccs2)C(=O)N2C(C(=O)O)=C(COC(N)=O)CS[C@@H]21` as the compound, how does the Potency read?
**A.** inactive

**Q.** For `O=C(O)[C@@H]1C[C@@H](C(=O)O)N1`, which Potency is on record?
**A.** inactive

**Q.** For `CN1CCC[C@H]1c1cccnc1`, which Potency is on record?
**A.** inactive

**Q.** Which Potency does the source give for `O=C(Nc1ccc(C(=O)O)c(O)c1)c1ccccc1` here?
**A.** inactive

**Q.** `CC1(C)C[C@@H]1C(=O)N/C(=C\CCCCSC[C@H](N)C(=O)O)C(=O)O` was tested. Which Potency did it give?
**A.** inactive

**Q.** With `CCCCCCCCCCCC(=O)[O][Sn]([CH2]CCC)([CH2]CCC)[O]C(=O)CCCCCCCCCCC` as the compound, how does the Potency read?
**A.** inactive

**Q.** `Cc1nc2sccn2c(=O)c1CCN1CCC(=C(c2ccccc2)c2ccc(F)cc2)CC1` was tested. Which Potency did it give?
**A.** inactive

**Q.** With `Cc1ccc(O)c(-n2nc3ccccc3n2)c1` as the compound, how does the Potency read?
**A.** inactive

**Q.** How did the Potency turn out when `CC(C(=O)O)c1ccc(C(=O)c2ccccc2)s1` (stereo not drawn) was run?
**A.** inactive

**Q.** For `CN1CCc2ccccc2Cc2[nH]c3ccccc3c2CC1`, which Potency is on record?
**A.** inactive

**Q.** With `CC(C)(C)c1nnc(NS(=O)(=O)c2ccc(N)cc2)s1` as the compound, how does the Potency read?
**A.** inactive

**Q.** Which Potency does the source give for `O=C(O)/C=C\C(=O)O` here?
**A.** inactive

**Q.** How did the Potency turn out when `NC(=S)NCCC[C@H](N)C(=O)O` was run?
**A.** inactive

**Q.** For `COC(=O)C1=C(C)NC(C)=C(C(=O)OCC(C)C)C1c1ccccc1[N+](=O)[O-]` (stereo not drawn), which Potency is on record?
**A.** inactive

**Q.** With `O=C(O)c1cc(=O)c2ccccc2[nH]1` as the compound, how does the Potency read?
**A.** inactive

**Q.** How did the Potency turn out when `Cc1nc2ccccc2n1Cc1ccc(Cl)cc1` was run?
**A.** inactive

**Q.** With `Cc1ccc(C(=O)c2ccc(CC(=O)O)n2C)cc1` as the compound, how does the Potency read?
**A.** inactive

**Q.** Which activity change, negative = inhibition does the source give for `CCCCCC(O)c1cccc(OCc2ccc3ccccc3n2)c1` (stereo not drawn) here?
**A.** 14.2% [at 6.83 µM] (inactive)

**Q.** Which Potency does the source give for `CCCCC1C(=O)N(c2ccccc2)N(c2ccc(O)cc2)C1=O` (stereo not drawn) here?
**A.** inactive

**Q.** How did the Potency turn out when `O=C(O)c1ccccc1Nc1cccc(C(F)(F)F)c1` was run?
**A.** inactive

**Q.** With `CCCCCCCCCCCCCCCC(=O)OC(C)C` as the compound, how does the Potency read?
**A.** inactive

**Q.** How did the Potency turn out when `S=c1[nH]c2ccccc2s1` was run?
**A.** inactive

**Q.** For `CCCC(=O)OC[C@@H](OC(=O)CCC)[C@@H](OC(=O)CCC)[C@H](Cn1c2nc(=O)[nH]c(=O)c-2nc2cc(C)c(C)cc21)OC(=O)CCC`, which Potency is on record?
**A.** inactive

**Q.** How did the Potency turn out when `CCOc1ccc2nc(S(N)(=O)=O)sc2c1` was run?
**A.** inactive

**Q.** How did the Potency turn out when `O=C(OCc1ccccc1)c1ccccc1` was run?
**A.** inactive

**Q.** For `Nc1c(CC(=O)O)cccc1C(=O)c1ccc(Br)cc1`, which Potency is on record?
**A.** inactive

**Q.** `NC(=O)C(c1ccccc1)(c1ccccc1)[C@@H]1CCN(CCc2ccc3c(c2)CCO3)C1` was tested. Which Potency did it give?
**A.** inactive

**Q.** With `Nc1cc(-c2ccncc2)c[nH]c1=O` as the compound, how does the Potency read?
**A.** inactive

**Q.** How did the Potency turn out when `CCCOC(=O)c1ccc(O)cc1` was run?
**A.** inactive
